Laboratory results: PubChem BioAssay (NCATS)
Where “and” joins values, the source holds several entries; their conditions need not be identical. Equal entries are not always repeated. Inconclusive results are not listed. A call without a number means that no potency is given here. A structure can be active in one record and inactive in another. Calls of active or inactive are those of the source. Calls come from the whole dose curve; as a rule, active = well fitted curve in the direction sought with a large enough effect; inconclusive = small, poorly fitted or top-dose-only effect, or another doubt; inactive = no such curve, though single readings can be large; an effect the other way counts as inactive or inconclusive.

Columns and labels:
[1] = target: Cytochrome P450 2C9 (Homo sapiens) (UniProt P11712); experiment: qHTS Assay for Inhibitors and Substrates of Cytochrome P450 2C9 (AID 883); note: nearly all actives have a fitted effect of over 60% in size; note: potency is the fitted concentration of half-maximal effect
Procedure, shortened: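 Luminescent read-out of deoxyluciferin hydroxylation, normalized to 57uM sulphaphenazole (AC100). Reaction: 10nM enzyme, 100uM Luciferin-H (equal to KM), 25mM KPO4, 10 min compound preincubation, then 60 min with NADPH regeneration, both at 37C.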

[2] = target: Cytochrome P450 3A4 (Homo sapiens) (UniProt P08684); experiment: qHTS Assay for Inhibitors and Substrates of Cytochrome P450 3A4 (AID 884); note: nearly all actives have a fitted effect of over 50% in size; note: potency is the fitted concentration of half-maximal effect; for activity change, negative = inhibition: series mostly up to about 57 µM
Procedure, shortened: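 Luminescent readout of luciferin produced by CYP3A4 (20 nM) dealkylation of Luciferin-PPXE, 25 uM (its KM). NADPH-driven reaction ran 60 min at RT after 10 min compound preincubation; data scaled to 57 uM ketoconazole as 100% inhibition.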

[3] = target: Cytochrome P450 2D6 (Homo sapiens) (UniProt P10635); experiment: qHTS Assay for Inhibitors and Substrates of Cytochrome P450 2D6 (AID 891); note: nearly all actives have a fitted effect of over 60% in size; note: potency is the fitted concentration of half-maximal effect;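 for activity change, negative = inhibition: luciferin methyl ether substrate demethylated by CYP2D6 with NADPH regeneration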
Procedure, shortened: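 Luminescent read-out of luciferin formed by 5 nM human CYP2D6 demethylating 30 uM Luciferin-ME EGE (Km level) over 60 min at room temperature after NADPH regeneration addition. Data normalized to full inhibition by 1.43 uM quinidine.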

[4] = target: Cytochrome P450 2C19 (Homo sapiens) (UniProt P33261); experiment: qHTS Assay for Inhibitors and Substrates of Cytochrome P450 2C19 (AID 899); note: nearly all actives have a fitted effect of over 60% in size; note: potency is the fitted concentration of half-maximal effect
Procedure, shortened: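 Luminescence readout of luciferin formed from 10uM Luciferin-H EGE (KM level) by 5 nM CYP2C19 in 50mM KPO4. 60 min NADPH-driven reaction at 37C after 10 min compound preincubation; data scaled to 57uM ketoconazole inhibition.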

[5] = target: Cytochrome P450 3A4 (Homo sapiens) (UniProt P08684); experiment: qHTS Assay for Activators of Cytochrome P450 3A4 (AID 885); note: nearly all actives have a fitted effect of over 65% in size
Procedure, shortened: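 Luminescent readout of luciferin formed from 25 uM Luciferin-PPXE (KM level) by 20 nM CYP3A4 in 200 mM KPO4, with 60 min NADPH-driven reaction at room temperature after 10 min compound exposure. Ketoconazole (57 uM) defined 100% inhibition.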

Cytochrome P450 2C19 (Homo sapiens), sequence (P33261 whole entry, looked up): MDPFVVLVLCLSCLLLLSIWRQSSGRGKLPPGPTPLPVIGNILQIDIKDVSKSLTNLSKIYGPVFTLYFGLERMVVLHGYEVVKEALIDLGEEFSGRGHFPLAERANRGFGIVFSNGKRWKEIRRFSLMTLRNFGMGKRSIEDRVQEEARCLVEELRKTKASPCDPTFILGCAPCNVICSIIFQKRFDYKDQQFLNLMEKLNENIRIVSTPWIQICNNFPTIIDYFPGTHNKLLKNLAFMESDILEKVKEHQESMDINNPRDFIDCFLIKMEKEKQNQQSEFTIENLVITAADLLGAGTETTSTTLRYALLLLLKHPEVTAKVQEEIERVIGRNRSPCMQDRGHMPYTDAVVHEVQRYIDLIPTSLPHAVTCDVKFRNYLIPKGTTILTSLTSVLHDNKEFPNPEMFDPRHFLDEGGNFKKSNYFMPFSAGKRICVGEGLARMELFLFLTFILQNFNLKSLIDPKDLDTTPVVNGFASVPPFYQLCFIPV
Cytochrome P450 2C9 (Homo sapiens), sequence (P11712 whole entry, looked up): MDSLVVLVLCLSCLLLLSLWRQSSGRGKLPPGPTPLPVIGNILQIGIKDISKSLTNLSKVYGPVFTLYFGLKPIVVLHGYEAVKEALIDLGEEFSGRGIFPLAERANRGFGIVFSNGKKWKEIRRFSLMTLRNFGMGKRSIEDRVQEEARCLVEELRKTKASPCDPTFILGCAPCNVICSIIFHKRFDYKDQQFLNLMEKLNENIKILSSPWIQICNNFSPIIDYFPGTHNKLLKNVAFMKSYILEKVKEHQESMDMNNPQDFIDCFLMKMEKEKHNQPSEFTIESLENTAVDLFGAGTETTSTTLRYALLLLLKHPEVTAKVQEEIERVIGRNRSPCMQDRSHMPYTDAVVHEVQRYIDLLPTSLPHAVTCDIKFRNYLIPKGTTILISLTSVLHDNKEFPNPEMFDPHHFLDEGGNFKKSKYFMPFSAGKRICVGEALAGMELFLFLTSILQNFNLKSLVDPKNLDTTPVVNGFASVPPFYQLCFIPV
Cytochrome P450 2D6 (Homo sapiens), sequence (P10635 whole entry, looked up): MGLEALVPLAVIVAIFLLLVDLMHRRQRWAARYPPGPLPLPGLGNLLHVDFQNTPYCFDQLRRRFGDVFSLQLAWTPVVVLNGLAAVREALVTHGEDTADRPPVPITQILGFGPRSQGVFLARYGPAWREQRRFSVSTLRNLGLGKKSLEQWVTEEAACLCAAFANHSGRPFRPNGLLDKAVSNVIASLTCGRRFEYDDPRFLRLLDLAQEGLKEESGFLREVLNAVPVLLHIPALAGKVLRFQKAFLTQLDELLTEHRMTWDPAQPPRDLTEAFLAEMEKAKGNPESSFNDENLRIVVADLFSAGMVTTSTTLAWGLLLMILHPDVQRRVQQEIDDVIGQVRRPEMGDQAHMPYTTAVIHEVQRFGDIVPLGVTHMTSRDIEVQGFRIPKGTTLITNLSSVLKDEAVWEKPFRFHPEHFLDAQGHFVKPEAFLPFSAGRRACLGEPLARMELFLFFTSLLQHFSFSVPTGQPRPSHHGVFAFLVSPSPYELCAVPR
Cytochrome P450 3A4 (Homo sapiens), sequence (P08684 whole entry, looked up): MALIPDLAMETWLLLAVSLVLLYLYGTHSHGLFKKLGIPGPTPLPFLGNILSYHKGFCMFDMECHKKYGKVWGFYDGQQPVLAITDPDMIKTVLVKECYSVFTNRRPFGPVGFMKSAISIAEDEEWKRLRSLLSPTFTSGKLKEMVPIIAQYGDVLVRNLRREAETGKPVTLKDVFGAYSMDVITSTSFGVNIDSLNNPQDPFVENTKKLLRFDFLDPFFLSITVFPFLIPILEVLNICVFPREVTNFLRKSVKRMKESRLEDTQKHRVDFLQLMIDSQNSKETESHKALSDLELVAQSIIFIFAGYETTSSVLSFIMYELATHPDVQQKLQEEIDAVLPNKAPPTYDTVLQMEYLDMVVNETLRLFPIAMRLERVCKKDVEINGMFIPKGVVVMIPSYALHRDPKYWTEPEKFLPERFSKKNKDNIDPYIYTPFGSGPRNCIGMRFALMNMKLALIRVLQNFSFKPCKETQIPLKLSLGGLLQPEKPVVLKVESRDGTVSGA

Compound	Potency [1]	activity change, negative = inhibition [2]	Potency [3]	Potency [4]	activity change, positive = activation [5]	Potency [2]	Potency [5]
COC(=O)NC(c1cccc(C)c1)[C@@]1(C(=O)OC)CCCC1=O (stereo partly specified)	inactive	-25.8% [at 11.4 µM] (inactive)	inactive	inactive	–	–	–
CCCc1cc2c(c(=O)o1)C(O)C1OC1C2=O (stereo unspecified)	inactive	-24% [at 11.4 µM] (inactive)	inactive	inactive	–	–	–
CCOP(=O)(CC(C(C)=O)C(O)c1ccccc1)OCC (stereo unspecified)	inactive	-15.8% [at 11.4 µM] (inactive)	inactive	inactive	–	–	–
O=C(O)C1Cc2c([nH]c3ccccc23)C(c2ccccc2)N1 (stereo unspecified)	inactive	-14.4% [at 11.4 µM] (inactive)	3.98 µM (active)	inactive	–	–	–
CCOC(=O)OCC1OC(c2ccccc2)C=CC1Oc1ccc2oc(=O)cc(C)c2c1 (stereo unspecified)	inactive	-10.6% [at 11.4 µM] (inactive)	inactive	inactive	–	–	–
Cc1ccccc1OC1C=CC(c2ccccc2)OC1CO (stereo unspecified)	inactive	-11.7% [at 11.4 µM] (inactive)	inactive	5.01 µM (active)	–	–	–
CC(C)C(=O)NC(=O)C1CCCN1C(=O)/C=C/c1ccccc1 (stereo unspecified)	inactive	-10.1% [at 11.4 µM] (inactive)	inactive	inactive	–	–	–
CC(C)CN1CCc2nc(-c3ccccc3)c3c(c2CC1)COC(C)C3 (stereo unspecified)	inactive	-18.5% [at 11.4 µM] (inactive)	inactive	inactive	–	–	–
COC(=O)NC(c1ccc(F)cc1)C(C(C)=O)C(=O)OC (stereo unspecified)	inactive	-15% [at 11.4 µM] (inactive)	–	inactive	–	–	–
COC(=O)NC(c1ccc(Cl)cc1)C(C(C)=O)C(=O)OC (stereo unspecified)	inactive	-15.4% [at 11.4 µM] (inactive)	inactive	1.58 µM (active)	–	–	–
C=CC[C@@H]1C=C[C@@H](O/N=C\c2ccc(C(=O)N3[C@H](c4ccc(C)cc4)[C@@H](C)CC[C@H]3C(=O)OC)cc2)[C@@H](CO)O1	3.98 µM (active)	–	–	–	-42.6% [at 11.4 µM] (inactive)	–	–
CC(=O)OCC1OC(C#Cc2ccc(F)cc2F)C=CC1OC(C)=O (stereo unspecified)	5.01 µM (active)	–	–	2.51 µM (active)	–	3.16 µM (active)	–
C=CCOCC1CN2C(CCC(C)C2c2ccc(Br)cc2)C(=O)O1 (stereo unspecified)	inactive	-11.7% [at 11.4 µM] (inactive)	inactive	inactive	–	–	–
O=C(/C=N/O)NCCCCNC(=O)/C=N/O	inactive	-14.7% [at 11.4 µM] (inactive)	inactive	inactive	–	–	–
CC1CCC2C(=O)N3CCCC3C(=O)N2C1c1ccc(Br)cc1 (stereo unspecified)	631 nM (active) and inactive	-43.7% [at 11.4 µM] (inactive) and -27.2% [at 11.4 µM] (inactive)	inactive	inactive	–	–	–
O=C(/C=C/c1ccccc1)N1CCCC1CO (stereo unspecified)	inactive	-20.7% [at 11.4 µM] (inactive)	inactive	inactive	–	–	–
CCCCCCC#CC1C=CC(OC(C)=O)C(COC(C)=O)O1 (stereo unspecified)	inactive	–	–	–	-57.5% [at 11.4 µM] (inactive)	–	–
COc1ccc(OCC2CC3C(CCC(C)C3c3ccc(Br)cc3)C(=O)O2)cc1 (stereo unspecified)	inactive	–	–	inactive	–	3.98 µM (active)	–
CC(C)CC1OCCC=CC1C (stereo unspecified)	inactive	-2.57% [at 11.4 µM] (inactive)	inactive	inactive	–	–	–

Compound	Potency [1]	activity change, negative = inhibition [2]	Potency [3]	Potency [4]	activity change, positive = activation [5]	Potency [2]	Potency [5]
CC1CCC(C(=O)O)NC1c1ccc(C#CCN(C)C)cc1 (stereo unspecified)	inactive	-30.5% [at 11.4 µM] (inactive)	inactive	inactive	–	–	–
COC(=O)NC(c1cccc(F)c1)C(C(C)=O)C(=O)OC (stereo unspecified)	inactive	-17.1% [at 11.4 µM] (inactive)	inactive	inactive	–	–	–
CC[C@@H](c1ccccc1)n1c(=O)n2n(c1=O)[C@H]1[C@H](O)[C@H]3O[C@@H]3/C(=N/OC/C=C(\C)CCC=C(C)C)[C@@H]1CC2	inactive	–	–	–	-40.3% [at 11.4 µM] (inactive)	–	–
O=C1/C(=C/c2ccccc2)Oc2ccccc21	inactive	-8.26% [at 11.4 µM] (inactive)	inactive	inactive	–	–	–
CCC1OCCC=CC1C (stereo unspecified)	inactive	-15% [at 11.4 µM] (inactive)	inactive	inactive	–	–	–
CO[C@H]1COC(=O)C/C=C\[C@H](C)[C@@H](OC)COC(=O)[C@H](C)COC(=O)C/C=C\[C@@H]1C	inactive	–	–	–	-33.7% [at 11.4 µM] (inactive)	–	–
CCOC(=O)OCC1OC(c2ccc(C(C)=O)cc2)C=CC1OC(=O)OCC (stereo unspecified)	inactive	-24.1% [at 11.4 µM] (inactive)	inactive	inactive	–	–	–
CCCC/C=C/C(NC(=O)c1ccc(C(F)(F)F)cc1)c1ccccc1 (stereo unspecified)	2 µM (active)	–	–	–	–	–	inactive
COc1cc(C2c3[nH]c4ccccc4c3CC3C(=O)N4C(Cc5c([nH]c6ccccc56)C4c4cc(OC)c(OC)c(OC)c4)C(=O)N32)cc(OC)c1OC (stereo unspecified)	inactive	-16.6% [at 11.4 µM] (inactive)	inactive	inactive	–	–	–
COC(=O)NC(CC(C)=O)c1ccc(Cl)cc1 (stereo unspecified)	inactive	-19.1% [at 11.4 µM] (inactive)	inactive	inactive	–	–	–
CC1CCC(C(=O)O)NC1c1cccc(N2CCOCC2)c1 (stereo unspecified)	inactive	-10.3% [at 11.4 µM] (inactive)	inactive	inactive	–	–	–
CCC(=O)CC(NC(=O)OC)c1ccc(F)cc1 (stereo unspecified)	inactive	-17.9% [at 11.4 µM] (inactive)	inactive	inactive	–	–	–
CCCCc1nc2c(c3c1CC(C)OC3)CN(CCC(C)C)CC2 (stereo unspecified)	inactive	–	–	inactive	–	3.98 µM (active)	–
COc1cc(O)c(C(=O)/C=C/c2ccccc2)c(O)c1	2 µM (active)	-28.7% [at 11.4 µM] (inactive)	inactive	1.58 µM (active)	–	–	–
C#CC(C)OC(=O)c1nnc2c3ccccc3n(COC)c2n1 (stereo unspecified)	inactive	-23.2% [at 11.4 µM] (inactive)	inactive	inactive	–	–	–
COC(=O)C/C=C1\c2ccccc2C(OC)C1C (stereo unspecified)	inactive	-21.3% [at 11.4 µM] (inactive)	–	inactive	–	–	–
OCC1OC(c2ccc3c(c2)OCO3)C=CC1Oc1ccc(C2CCCC2)cc1 (stereo unspecified)	inactive	–	–	–	-50.7% [at 11.4 µM] (inactive)	–	–
COc1cc(C2NC(C(=O)O)Cc3c2[nH]c2ccccc32)cc(OC)c1OC (stereo unspecified)	inactive	-17.2% [at 11.4 µM] (inactive)	1.26 µM (active)	inactive	–	–	–
